The text below walks through data of PubChem BioAssay (NCATS).

Experiment [1] can be described thus: AP1 Signaling Pathway (AID 357; active means well fitted curve in either direction with a large enough effect, not every such curve was filed as active;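 further: ME-180 reporter cells stimulated with EGF at its EC50 level; on the % scale 0 is the no-effect control and ±100 the full control effect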). To be noted: ME-180 AP-1-bla reporter, EGF-induced, beta-lactamase ratio, 5 h. The method, boiled down:
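First, ME-180 AP-1-bla cells were cultured overnight at 37 °C in low-serum Opti-MEM. Next, titrated compounds with EC50 EGF were incubated 5 hours. Finally, CCF4 was added for 2.5 hours and the 460/530 nm ratio recorded.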

The target of experiment [2] is Cytochrome P450 1A2 (Homo sapiens) (UniProt P05177). As to the kind of experiment: p450-cyp1a2 (AID 410; calls by dose curve; further: potency means the concentration at half of the fitted maximal effect). Particulars: recombinant CYP1A2, luciferin-ME demethylation, luminescence; series mostly up to 57 µM. The method, boiled down:
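O-Demethylation of luciferin 6' methyl ether by human CYP1A2 is monitored as luciferase luminescence. Substrate sits at Km (100uM); enzyme is 20nM. Values are scaled to 57 uM furafylline as maximal inhibition.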

In experiment [3] the target is Mitogen-activated protein kinase 10 (Mus musculus) (UniProt Q61831). As to the kind of experiment: JNK3 AlphaScreen Assay (AID 530; active means well fitted curve in either direction with a large enough effect, not every such curve was filed as active;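 further: kinase came from lysate of stimulated human HepG2 cells; signal reports phosphorylation of biotinylated GST-cJun 1-79 at Ser73 with 10 µM ATP; on the % scale 0 is the no-effect control and ±100 the full control effect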). To be noted: JNK3 lysate, c-Jun phosphorylation; series mostly up to 57.1 µM. The method, boiled down:
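Phosphorylation of biotinylated GST-cJun(1-79) at Ser73 is measured by AlphaScreen proximity luminescence. Enzyme is JNK3 in HepG2 lysates activated with interleukin-1beta and tumor necrosis factor alpha; ATP is 10 uM final.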
For orientation: In Alpha technology, singlet oxygen from a donor bead excites a nearby acceptor bead.

In experiment [4] the target is 3',5'-cyclic-AMP phosphodiesterase 4B (Homo sapiens) (UniProt Q07343). As to the kind of experiment: qHTS Assay for Inhibitors of PDE-IV (AID 607; active means well fitted activation curve with a large enough effect in the main read-out, with a control signal flat, not every such curve was filed as active; further: % of control where 0% means no effect). Particulars: HEK293 ACTOne CNG channel cells, membrane potential fluorescence; series mostly up to 22.9 µM. The method, boiled down: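 Cell-based read-out of cAMP via a modified cyclic nucleotide-gated channel and membrane potential dye (535/590 nm) in HEK293 cells expressing PDE4 endogenously. Compounds tested up to 22.9 uM final; 100 uM RO 20-1724 reference.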
Sequence of 3',5'-cyclic-AMP phosphodiesterase 4B (Homo sapiens) (Q07343 whole entry, looked up): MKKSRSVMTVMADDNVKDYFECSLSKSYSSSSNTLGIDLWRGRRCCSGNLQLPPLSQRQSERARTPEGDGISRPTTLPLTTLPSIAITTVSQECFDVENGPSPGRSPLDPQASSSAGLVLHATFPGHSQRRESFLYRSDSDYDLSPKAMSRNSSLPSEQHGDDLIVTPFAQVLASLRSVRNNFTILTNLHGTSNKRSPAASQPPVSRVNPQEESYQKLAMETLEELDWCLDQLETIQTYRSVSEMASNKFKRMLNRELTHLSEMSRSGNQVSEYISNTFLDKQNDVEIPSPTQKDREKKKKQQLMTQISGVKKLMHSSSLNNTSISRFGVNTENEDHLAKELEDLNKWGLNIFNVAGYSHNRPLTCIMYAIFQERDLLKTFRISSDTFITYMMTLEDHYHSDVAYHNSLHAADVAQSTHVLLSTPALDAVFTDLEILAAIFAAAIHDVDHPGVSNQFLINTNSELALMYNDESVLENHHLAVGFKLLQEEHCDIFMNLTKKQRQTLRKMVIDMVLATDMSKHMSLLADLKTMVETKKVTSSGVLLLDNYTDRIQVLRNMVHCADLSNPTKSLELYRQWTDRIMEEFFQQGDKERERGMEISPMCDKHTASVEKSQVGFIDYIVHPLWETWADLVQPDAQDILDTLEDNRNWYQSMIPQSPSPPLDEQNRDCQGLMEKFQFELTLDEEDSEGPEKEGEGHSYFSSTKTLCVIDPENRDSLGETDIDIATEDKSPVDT

Experiment [5] has as its target Guanine nucleotide-binding protein G(i) subunit alpha-1 (Homo sapiens) (UniProt P63096). As to the kind of experiment: qHTS Assay for Inhibitors of RGS12 GoLoco Motif Activity (Green Fluorophore) (AID 879). Further: potency means the concentration at half of the fitted maximal effect. To be noted: Galphai1/FITC-RGS12 GoLoco peptide, fluorescence polarization; series mostly up to 57.1 µM. Put shortly: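 A drop in FITC polarization marked displacement of the FITC-tagged RGS12 GoLoco peptide (10 nM) from Gαi1 (50 nM). Compounds were incubated 10 min at room temperature in Tris pH 7.5 buffer containing 150 mM NaCl, 0.1 mM GDP and 0.05% NP40; unlabeled peptide titration served as control.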

Experiment [6] deals with Pyruvate kinase (Leishmania mexicana) (UniProt Q27686). Kind of experiment: qHTS Validation Assay for Inhibitors of Leishmania Mexicana Pyruvate Kinase (AID 945).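 Further: 0% = DMSO only neutral control wells.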 To be noted: purified L. mexicana pyruvate kinase, enzyme activity, E451W mutant enzyme; series mostly up to 57.5 µM. Put shortly: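 Luminescent ATP detection (PKLight) after a 1 h room-temperature reaction of 0.2 nM LmPYK E451W mutant with 0.5 mM PEP and 0.1 mM ADP at pH 7.2. Activity is normalized to DMSO-only control wells.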
Sequence of Pyruvate kinase (Leishmania mexicana) (Q27686 2-499 E452W): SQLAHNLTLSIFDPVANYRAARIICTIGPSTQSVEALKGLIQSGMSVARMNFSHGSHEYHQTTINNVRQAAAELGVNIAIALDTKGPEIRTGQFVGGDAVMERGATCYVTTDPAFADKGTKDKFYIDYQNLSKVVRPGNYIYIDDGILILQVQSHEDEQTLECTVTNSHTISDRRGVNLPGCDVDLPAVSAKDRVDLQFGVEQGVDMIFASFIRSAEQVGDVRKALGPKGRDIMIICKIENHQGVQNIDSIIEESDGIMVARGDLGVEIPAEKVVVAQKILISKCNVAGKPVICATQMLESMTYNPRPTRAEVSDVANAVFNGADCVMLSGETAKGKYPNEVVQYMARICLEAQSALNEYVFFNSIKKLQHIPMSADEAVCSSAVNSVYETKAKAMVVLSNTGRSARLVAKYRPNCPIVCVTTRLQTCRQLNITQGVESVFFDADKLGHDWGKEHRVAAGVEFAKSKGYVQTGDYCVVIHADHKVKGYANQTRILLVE
(In general: qHTS replaces the single test concentration by a dilution series.)

The target of experiment [7] is Pyruvate kinase PKM (Homo sapiens) (UniProt P14618). As to the kind of experiment: qHTS Assay for Activators of Human Muscle Pyruvate Kinase (AID 954; active means well fitted curve in the direction sought with a large enough effect, not every such curve was filed as active;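 further: 0% = uninhibited enzyme and -100% = no enzyme or full thiadiazolimine inhibition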). Particulars: purified human muscle pyruvate kinase, luciferase-coupled luminescence, 1 h; series mostly up to 57.5 µM. Put shortly:
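ATP production by PKM2 detected via luciferase luminescence after 1 h room-temperature reaction (0.1 nM enzyme, PEP at Km 0.5 mM, ADP 0.1 mM, pH 7.2 imidazole buffer). Inhibition scaled to no-enzyme control; activation referenced to 0.3 nM enzyme wells.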

The target of experiment [8] is alpha-glucosidase (Oryza sativa, rice) (UniProt Q653V4). Kind of experiment: Counterscreen for Glucocerebrosidase Inhibitors: qHTS Assay for Rice alpha-Glucosidase at pH 5.0 (AID 997).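 Further: 0% = full activity with enzyme and -100% = basal without enzyme.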 To be noted: rice alpha-glucosidase enzyme activity; series mostly up to 76.9 µM. The method, boiled down: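 Endpoint fluorogenic assay at pH 5.0: compounds (0.7 nM to 77 uM) titrated against 4 nM rice enzyme and 400 uM 4-MU-alpha-glucoside for 20 min at room temperature; NaOH/glycine stop, read ex 365/em 440 nm, Hill-fitted AC50.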
(The purpose of a counterscreen is to sort out artefacts and off-target activity.)

Experiment [9] can be described thus: qHTS Assay for Lipid Storage Modulators (AID 1519; calls by dose curve). Particulars: Drosophila S3 cells, BODIPY lipid droplet/cell ratio, laser cytometry, cells loaded with oleic acid; for activity change, negative = inhibition: at 25.7 µM (top of the series). Put shortly: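 Cells seeded at 5,000 per well were treated with compounds over a concentration series and loaded with oleic acid (400 uM, as added). Lipid droplet fluorescence (488 nm excitation, 500-530 nm channel) was read by laser-scanning cytometry and normalized to 20 uM Triacsin C.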

Experiment [10] has as its target ATP-dependent 6-phosphofructokinase (Trypanosoma brucei brucei) (UniProt O15648). As to the kind of experiment: qHTS Assay to Find Inhibitors of T. brucei phosphofructokinase: hit validation (AID 492961).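 Further: luminescence reports ADP formed as PFK phosphorylates fructose-6-phosphate with ATP; on the % scale 0 is the no-effect control and ±100 the full control effect.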 Particulars: T. brucei PFK, ADP-Glo luminescence; series mostly up to 24.3 µM. The method, boiled down: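 Reaction: 0.1 M triethanolamine pH 8.0, 5 mM MgCl2, F6P 0.5 mM, ATP 0.1 mM, PFK 1.25 nM, 45 min RT. Read-out: ADP-Glo luminescence. Analysis: concentration-response fits, classed by r2 and efficacy.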

In experiment [11] the target is Ubiquitin carboxyl-terminal hydrolase 1 (Homo sapiens) (UniProt O94782). Kind of experiment: Inhibitors of USP1/UAF1: Pilot qHTS (AID 504865). Further: nearly all actives have a fitted effect of over 35% in size. Further: potency means the concentration at half of the fitted maximal effect. To be noted: purified USP1/UAF1, Ub-rhodamine cleavage fluorescence; series mostly up to 54.9 µM. The method, boiled down: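 1nM USP1/UAF1 + cpd, 15 min RT; start w/ Ub-Rho 150nM final; kinetic FL 480/540 nm, 6 reads q60 s. Buffer 50mM HEPES pH 7.8, 0.5mM EDTA, 1mM TCEP, 0.01% Tween-20, 0.1 mg/ml BSA.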
Sequence of Ubiquitin carboxyl-terminal hydrolase 1 (Homo sapiens) (O94782 whole entry, looked up): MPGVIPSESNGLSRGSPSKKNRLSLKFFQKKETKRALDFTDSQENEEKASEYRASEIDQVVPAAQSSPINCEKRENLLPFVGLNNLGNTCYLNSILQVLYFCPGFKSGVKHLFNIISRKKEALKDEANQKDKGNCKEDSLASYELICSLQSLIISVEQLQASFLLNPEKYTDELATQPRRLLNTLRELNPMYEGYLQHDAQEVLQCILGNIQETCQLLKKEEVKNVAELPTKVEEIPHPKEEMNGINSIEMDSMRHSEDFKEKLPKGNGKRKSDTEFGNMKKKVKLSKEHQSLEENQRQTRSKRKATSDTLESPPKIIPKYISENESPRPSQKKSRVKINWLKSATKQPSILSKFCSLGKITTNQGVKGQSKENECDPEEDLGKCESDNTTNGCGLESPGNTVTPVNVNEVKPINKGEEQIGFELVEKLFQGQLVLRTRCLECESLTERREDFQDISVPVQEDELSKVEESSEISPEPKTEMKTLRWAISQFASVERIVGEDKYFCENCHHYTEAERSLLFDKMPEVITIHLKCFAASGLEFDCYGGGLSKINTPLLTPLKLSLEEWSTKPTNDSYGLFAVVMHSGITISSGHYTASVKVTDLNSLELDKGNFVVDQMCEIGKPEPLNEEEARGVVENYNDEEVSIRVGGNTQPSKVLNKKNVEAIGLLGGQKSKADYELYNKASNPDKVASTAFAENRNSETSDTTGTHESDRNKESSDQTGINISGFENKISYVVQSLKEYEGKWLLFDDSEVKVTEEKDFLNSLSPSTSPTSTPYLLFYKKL

Experiment [12] deals with Luciferin 4-monooxygenase (Photinus pyralis) (UniProt P08659). As to the kind of experiment: Biochemical firefly luciferase enzyme assay for NPC (AID 624030).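 Further: purified P. pyralis luciferase at 10 nM with luciferin and ATP substrate; 0% = DMSO and -100% = full luciferase inhibition by PTC124 control; nearly all actives have a fitted effect of over 70% in size.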 To be noted: purified P. pyralis luciferase, luminescence, 5 min; series mostly up to 58.6 µM. The method, boiled down:
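Counter-screen for direct inhibition of the luciferase enzyme by approved-drug library compounds, run at 10 nM enzyme in 50 mM Tris acetate (final). Luminescence was read within 5 min of enzyme-buffer addition and normalized to PTC124 versus DMSO (0%).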

Experiment [13] is described as follows: qHTS profiling for inhibitors of Plasmodium falciparum proliferation (AID 504749). Further: potency means the concentration at half of the fitted maximal effect.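 On activity, negative = inhibition: 0% = DMSO vehicle and full inhibition = artemisinin control.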 On all read-outs here: nearly all actives have a fitted effect of over 60% in size. To be noted: P. falciparum in erythrocytes, SYBR Green DNA, 72 h; for activity, negative = inhibition: at 12.8 µM (top of the series). The method, boiled down:
(§1)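 Quantitative HTS: compounds pinned into medium, infected erythrocytes added (0.3% parasitemia, 2.5% hematocrit), 72 h culture at 37 C under 5% CO2. Saponin/Triton lysis with SYBR Green I, overnight RT, then fluorescence read.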

The next experiment concerns AS120. The description is as above. To be noted: P. falciparum in erythrocytes, SYBR Green DNA, 72 h; series mostly up to 28.7 µM. Put shortly: as §1
Another experiment has as its system CP238. The experiment is described as above. To be noted: P. falciparum in erythrocytes, SYBR Green DNA, 72 h; series mostly up to 12.8 µM. The method, boiled down:
as §1

In a further experiment the test system is FAB9. The description is as above. Particulars: P. falciparum in erythrocytes, SYBR Green DNA, 72 h; series mostly up to 12.8 µM. Put shortly: as §1
Experiment [14] is described as follows: NFAT Signaling Pathway (AID 444; active means well fitted curve in either direction with a large enough effect, not every such curve was filed as active;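 further: carbachol stimulus at about its EC50 of 1 µM final; on the % scale 0 is the no-effect control and ±100 the full control effect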). Particulars: Jurkat NFAT-bla M1, carbachol, beta-lactamase ratio, 5 h; at 7.69 µM (top of the series) unless noted. The method, boiled down: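 Jurkat cells carrying an NFAT-driven β-lactamase reporter and co-transfected muscarinic M1 receptor were treated with compound plus carbachol (1 uM final, an EC50 level) for 5 h at 37 °C. CCF4 loading followed for 1 h at RT; 460/530 nm ratio gave %activity.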

Experiment [15] is described as follows: Stat Signaling Pathway (AID 446; active means well fitted curve in either direction with a large enough effect, not every such curve was filed as active). To be noted: ME-180 (cervical carcinoma) SIE beta-lactamase reporter, IL-6 stimulated, 5 h; at 7.69 µM (top of the series) unless noted. The method, boiled down:
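FRET read-out (405 nm excitation, 460/530 nm emission) of a beta-lactamase reporter under a STAT-inducible element in ME-180 cervical carcinoma cells. Cells with compound receive 40 pM IL-6 for 5 h. Values are normalised to AC90 stimulation and AC90 JAK-inhibitor controls.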

The target of experiment [16] is Glucocorticoid receptor (Homo sapiens) (UniProt P04150). Kind of experiment: GR-GFP Redistribution (AID 450;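 active means compounds whose dose series gives a full or clear partial fitted curve of increased nuclear translocation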; further: potency means the concentration at half of the fitted maximal effect). To be noted: U2OS GR-GFP nuclear translocation, laser cytometry, 2 h.
Sequence of Glucocorticoid receptor (Homo sapiens) (P04150 whole entry, looked up): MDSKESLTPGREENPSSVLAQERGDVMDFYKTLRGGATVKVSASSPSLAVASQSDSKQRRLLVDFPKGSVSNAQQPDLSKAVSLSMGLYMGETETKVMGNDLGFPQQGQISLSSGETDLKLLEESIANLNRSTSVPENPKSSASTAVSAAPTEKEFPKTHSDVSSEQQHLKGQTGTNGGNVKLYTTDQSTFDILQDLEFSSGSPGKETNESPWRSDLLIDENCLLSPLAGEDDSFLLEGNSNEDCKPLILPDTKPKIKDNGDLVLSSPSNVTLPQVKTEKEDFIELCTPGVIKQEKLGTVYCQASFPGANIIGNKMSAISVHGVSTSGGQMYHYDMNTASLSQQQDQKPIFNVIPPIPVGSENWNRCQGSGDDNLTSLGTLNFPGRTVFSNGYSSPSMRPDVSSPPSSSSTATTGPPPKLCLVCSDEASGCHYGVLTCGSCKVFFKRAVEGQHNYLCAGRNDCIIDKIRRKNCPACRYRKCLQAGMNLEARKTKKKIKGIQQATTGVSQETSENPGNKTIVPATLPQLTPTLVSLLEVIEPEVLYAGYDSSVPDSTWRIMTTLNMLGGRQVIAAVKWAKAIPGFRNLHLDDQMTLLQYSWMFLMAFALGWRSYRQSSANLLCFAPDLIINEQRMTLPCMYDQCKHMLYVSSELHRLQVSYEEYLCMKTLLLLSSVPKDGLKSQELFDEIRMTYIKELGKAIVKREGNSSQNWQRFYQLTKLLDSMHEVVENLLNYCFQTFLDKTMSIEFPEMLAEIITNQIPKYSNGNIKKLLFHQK
Experiment [17] shares this target. As to the kind of experiment: GR-EFC Redistribution (AID 451; calls by dose curve; further: potency means the concentration at half of the fitted maximal effect). To be noted: CHO-K1 GR-EFC translocation, beta-gal luminescence, 2 h. Put shortly:
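CHO-K1 cells stably expressing nuclear-localized β-gal enzyme acceptor and GR fused C-terminally to the enzyme donor fragment; ligand-driven nuclear translocation restores β-gal by complementation. Compounds titrated up to 46 uM final, 2 h at 37 °C; luminescence read.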

The mark [18] stands for this setting: measured here: cell count channel max response.
[19] abbreviates: measured here: lipid channel max response.

Where “and” joins values, the source holds several entries; their conditions need not be identical. Equal entries are not always repeated. Results filed as inconclusive are left out. Calls of active or inactive are those of the source. Unless noted, the call rests on the fitted dose curve; in most records, active means well fitted curve in the direction sought with a large enough effect; inconclusive means small, poorly fitted or top-dose-only effect, or another doubt; inactive means no such curve, though single readings can be large; an effect the other way counts as inactive or inconclusive. Some results are limits rather than exact numbers.

Sequence of Cytochrome P450 1A2 (Homo sapiens) (P05177 whole entry, looked up): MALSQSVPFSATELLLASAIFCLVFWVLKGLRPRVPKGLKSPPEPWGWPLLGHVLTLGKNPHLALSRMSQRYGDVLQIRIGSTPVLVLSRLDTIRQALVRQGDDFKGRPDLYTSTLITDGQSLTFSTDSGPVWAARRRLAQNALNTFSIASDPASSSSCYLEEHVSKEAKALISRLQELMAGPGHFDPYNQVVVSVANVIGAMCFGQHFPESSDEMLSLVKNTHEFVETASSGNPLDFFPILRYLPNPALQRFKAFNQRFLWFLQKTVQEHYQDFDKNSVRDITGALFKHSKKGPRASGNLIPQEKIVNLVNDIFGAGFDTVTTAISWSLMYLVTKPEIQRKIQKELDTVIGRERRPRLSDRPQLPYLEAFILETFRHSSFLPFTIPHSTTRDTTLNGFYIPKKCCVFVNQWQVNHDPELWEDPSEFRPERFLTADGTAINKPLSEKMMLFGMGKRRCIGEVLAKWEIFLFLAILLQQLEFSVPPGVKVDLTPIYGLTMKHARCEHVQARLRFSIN
Sequence of ATP-dependent 6-phosphofructokinase (Trypanosoma brucei brucei) (O15648 whole entry, looked up): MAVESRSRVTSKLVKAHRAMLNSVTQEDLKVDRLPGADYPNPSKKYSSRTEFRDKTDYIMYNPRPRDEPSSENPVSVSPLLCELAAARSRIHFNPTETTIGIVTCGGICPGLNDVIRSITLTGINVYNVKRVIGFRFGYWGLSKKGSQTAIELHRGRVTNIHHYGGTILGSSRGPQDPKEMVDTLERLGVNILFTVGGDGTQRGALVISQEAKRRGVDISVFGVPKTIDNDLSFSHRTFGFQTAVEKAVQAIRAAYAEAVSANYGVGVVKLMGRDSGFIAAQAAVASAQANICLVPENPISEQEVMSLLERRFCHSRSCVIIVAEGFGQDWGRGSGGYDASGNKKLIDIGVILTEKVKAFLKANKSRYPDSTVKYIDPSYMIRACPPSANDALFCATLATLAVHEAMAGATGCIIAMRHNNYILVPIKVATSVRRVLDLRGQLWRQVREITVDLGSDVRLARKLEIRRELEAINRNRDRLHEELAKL
Sequence of Luciferin 4-monooxygenase (Photinus pyralis) (P08659 whole entry, looked up): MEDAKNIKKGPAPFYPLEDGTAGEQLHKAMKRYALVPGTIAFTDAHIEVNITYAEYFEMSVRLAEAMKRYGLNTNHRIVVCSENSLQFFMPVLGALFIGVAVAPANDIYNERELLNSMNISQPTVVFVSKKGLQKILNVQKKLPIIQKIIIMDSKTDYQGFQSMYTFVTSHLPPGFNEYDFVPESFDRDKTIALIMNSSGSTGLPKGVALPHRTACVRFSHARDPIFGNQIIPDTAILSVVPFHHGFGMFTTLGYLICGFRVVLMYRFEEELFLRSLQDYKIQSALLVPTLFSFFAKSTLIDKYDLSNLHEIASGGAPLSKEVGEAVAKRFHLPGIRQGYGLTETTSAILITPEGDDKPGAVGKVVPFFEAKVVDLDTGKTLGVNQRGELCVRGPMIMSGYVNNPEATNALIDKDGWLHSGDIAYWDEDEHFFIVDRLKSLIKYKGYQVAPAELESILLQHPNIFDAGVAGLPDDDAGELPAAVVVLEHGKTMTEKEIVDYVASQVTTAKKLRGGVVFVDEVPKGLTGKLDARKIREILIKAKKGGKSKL
Sequence of Pyruvate kinase PKM (Homo sapiens) (P14618 whole entry, looked up): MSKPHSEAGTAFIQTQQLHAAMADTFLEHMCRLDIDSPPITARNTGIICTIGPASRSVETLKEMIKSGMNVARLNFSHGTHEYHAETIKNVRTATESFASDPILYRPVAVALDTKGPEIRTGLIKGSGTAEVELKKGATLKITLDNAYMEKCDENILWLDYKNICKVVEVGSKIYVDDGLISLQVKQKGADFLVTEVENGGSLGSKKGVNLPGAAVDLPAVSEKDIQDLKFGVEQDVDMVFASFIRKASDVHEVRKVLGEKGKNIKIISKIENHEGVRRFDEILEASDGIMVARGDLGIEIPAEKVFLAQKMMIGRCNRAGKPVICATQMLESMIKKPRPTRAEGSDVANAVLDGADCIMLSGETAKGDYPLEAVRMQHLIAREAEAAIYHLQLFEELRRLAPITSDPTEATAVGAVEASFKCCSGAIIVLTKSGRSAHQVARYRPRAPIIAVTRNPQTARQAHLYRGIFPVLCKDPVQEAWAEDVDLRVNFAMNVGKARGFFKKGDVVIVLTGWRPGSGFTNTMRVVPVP

For the compound `CCN(CC)CCC[C@H](C)Nc1c2ccc(Cl)cc2nc2ccc(OC)cc12`, the figures for the activity change, negative = inhibition in experiment [1] (at 17.2 µM (top of the series)), in experiment [1] (at 38 µM (top of the series)) and in experiment [9] were 28.6% (inactive), 21.9% (inactive) and -0.0943% (inactive), respectively. For the same compound, the Potency in [2] is 2 µM (active) and 1 µM (active); in [5], 25100 nM (active); in experiment [11], 31600 nM (active); in experiment [13] (parasite line A) it was 224 nM (active); in experiment [13] (parasite line B), 282 nM (active); in the experiment on AS120, 794 nM (active). The values for the Potency with CP238 and in the experiment on FAB9 were 1120 nM (active) and 447 nM (active), respectively. Further, the Potency entry in experiment [3] and in experiment [4] was “inactive” each time. Moreover, the compound was classed as inactive in experiment [6], in experiment [7], in experiment [8], in [10] and in experiment [12]. For the same compound, the max response in [9] (setting [18]) was -11.8%; in experiment [9] (setting [19]), -13%.

Regarding `COc1c(O)cc2c(c1O)[C@@H]1O[C@@H](CO)[C@@H](O)[C@@H](O)[C@@H]1OC2=O`, the activity change, negative = inhibition in experiment [1] (at 7.69 µM (top of the series) unless noted) is 9.85% [at 17.2 µM] (inactive); in experiment [14], 4.01% [at 17.2 µM] (inactive); in [9], -2.39% (inactive). The Potency result (in experiment [2]; in experiment [3]; in experiment [4]; in experiment [11]; in the experiment with AS120; with CP238) was “inactive” throughout. The Potency entry in the experiment with FAB9 is “inactive”. The figures for the activity, negative = inhibition in experiment [15], in experiment [13] (parasite line A) and in [13] (parasite line B) were -7.81% [at 17.2 µM] (inactive), 5.83% (inactive) and 11.9% (inactive), respectively. For the same compound, the Potency in experiment [16] and in [17] was > 20600 nM (inactive) each time. Also, the max response in [9] (setting [18]) was -8.82%; in experiment [9] (setting [19]) it was -7.08%. In addition, the compound was called inactive in experiment [10] and in [12].
